IEC-6 tox – kills IEC-6 intestinal cells in KLF5 counter-screen; IEC-6 cytotoxicity, luminescence viability; inhibition, % at 5 µM; actives 0.78% (n = 290,000); in the data active means inhibition above about 22%;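 further: 0% = plate median of test compound wells and 100% = cytotoxic reference compound wells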
APP transl inh – APP translation inhibition; actives 0.82% (n = 190,000); SH-SY5Y APP 5'UTR-luciferase reporter, luminescence; inhibition, % at 2 µM;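 active means inhibition above a set limit, derived from the sample mean plus 3 SD, cut at about 45% in these data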
BaF3 tox – parental Ba/F3 viability inhibition as JAK2V617F counter-screen | actives 1.1% (n = 220,000) | CellTiter-Glo ATP luminescence | inhibition, % at 5.6 µM | AID 1486;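 active means inhibition above a per-campaign cutoff, the mean inhibition of all tested compounds plus 3 SD, cut at about 27% in these data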;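 further: 0% = DMSO wells and 100% = JAK Inhibitor I control wells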
Ba/F3 V617F tox – reduce viability of Ba/F3 cells dependent on JAK2V617F; inhibition, % at 5.6 µM; actives 1.1% (n = 220,000); Ba/F3 EpoR-JAK2V617F viability, ATP luminescence;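 active means inhibition above the campaign mean plus 3 SD over all tested compounds, cut at about 24% in these data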;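 further: cytokine-independent growth of Ba/F3 cells driven by EpoR plus mutant JAK2; 0% = DMSO-treated cells and 100% = JAK inhibitor I control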
KLF5 inh – inhibitors of KLF5 expression. DLD-1 KLF5 promoter-luciferase reporter, luminescence. inhibition, % at 5 µM. actives 0.23% (n = 290,000). AID 1700;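 active means inhibition above a per-plate limit of that plate's mean compound inhibition plus 3 SD, cut at about 60% in these data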;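 further: 0% = DMSO wells and 100% = LY294002 at 200 µM; higher means less KLF5 promoter-driven luciferase light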
BaF3 tox 2 – parental Ba/F3 viability inhibition for JAK2V617F counter-screen. actives 31% (n = 580). CellTiter-Glo luminescence; cells kept alive by added IL-3. shares compounds with Ba/F3 V617F tox. AID 1520. inhibition, % at 5.6 µM;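 active means cell growth inhibition above the hit limit set in the earlier mutant JAK2 cell screen, cut at about 27% in these data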;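 further: plate controls were DMSO-treated cells for no effect and JAK Inhibitor I control wells for full effect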
JAK2V617F confrm – confirmation: loss of viability in JAK2V617F-dependent Ba/F3 cells. inhibition, % at 5.6 µM. Ba/F3 EpoR-JAK2V617F viability, CellTiter-Glo luminescence. shares compounds with Ba/F3 V617F tox. actives 66% (n = 580);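 active means mean inhibition above the hit cutoff derived in the earlier primary screen, cut at about 25% in these data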;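 further: 0% = DMSO-treated cells and 100% = JAK inhibitor I control wells; higher means lower luminescence from reduced cell ATP and viability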
Numbers without * were called inactive; · = no result shown. Rows were chosen to be rich in hits. Some 1.8% of all compounds tested hit in one or more screens of this group.

SMILES | IEC-6 tox | APP transl inh | BaF3 tox | Ba/F3 V617F tox | KLF5 inh | others
O=C(OCn1ncc(Cl)c(Cl)c1=O)c1ccc(F)cc1 | 13.5 | 96.7* | 1.8 | 32.2* | -19.1 | BaF3 tox 2=9.5;JAK2V617F confrm=97.3*
CCC(C)C(=O)Nc1c2c(nc3c1CCC3)CCCC2 (stereo unspecified) | 7.6 | 14.6 | 18.0 | 31.9* | -5.8 | BaF3 tox 2=-6.1;JAK2V617F confrm=-19.9
Cc1ccc(C)c(-c2nc3ccc(N)cc3[nH]2)c1 | 6.8 | 3.1 | 25.7 | 32.5* | -0.9 | BaF3 tox 2=34.6*;JAK2V617F confrm=54.1*
Cc1cccc(C)c1N=Nc1c(C)cc(O)cc1C | 4.5 | · | · | · | -42.5
O=c1cnn(Cc2ccc(F)cc2)c2ccccc12 | 4.0 | · | · | · | 7.2
C=CCc1cc(Cl)ccc1OCCNCCCOC | -6.5 | -0.5 | 91.5* | 3.7 | -25.9
Cc1cccc(C(=O)NCC(=O)OCC(=O)c2ccc(Cl)s2)c1 | -0.8 | · | · | · | -18.3
Cc1cccnc1Sc1c([N+](=O)[O-])ncn1C | -2.3 | -2.0 | 3.7 | -0.9 | -37.4
CSc1nc(NS(=O)(=O)c2ccc(F)cc2F)nn1C | -4.0 | · | · | · | -20.6
Cc1ccc(S(=O)(=O)NCc2ccc(C(=O)N(C)CCC#N)cc2)cc1 | 1.2 | · | 2.6 | 92.8* | -12.9 | BaF3 tox 2=-1.7;JAK2V617F confrm=3.6
COCCSc1nnc(NC(=O)COc2ccc3c(c2)OCO3)s1 | -2.7 | · | · | · | -2.4
CCCNc1nc2c(c(=O)n(C)c(=O)n2C)n1CCc1ccccc1 | -0.1 | -7.1 | 3.3 | -1.4 | 2.3
NCCCCc1cn(CC(=O)N2CCNCC2)nn1 | 1.2 | -1.7 | 1.4 | -0.5 | 7.4
O=C(Nc1ccnn1C1CCN(C(=O)c2cc(Cl)ccc2F)CC1)C1CCOC1 (stereo unspecified) | -0.4 | · | · | · | -16.1
[O-][N+]1=c2ccc(Nc3ccccc3)cc2=NC12CCCCC2 | 10.2 | 32.9 | 8.4 | 42.0* | -1.2 | BaF3 tox 2=4.9;JAK2V617F confrm=98.0*
CC(=O)c1cccc(NC(=O)CSCc2ccccc2)c1 | 2.8 | -45.6 | 6.0 | 1.6 | -67.5
CC(=O)Nc1cccc(NC(=S)Nc2cccc(Cl)c2C)c1 | 2.8 | -3.8 | 89.6* | -2.2 | -17.6
Cc1nc2c(=O)n(C)c(=O)n(C)c2nc1Cl | 18.7 | 45.5* | 8.6 | 38.8* | -27.3 | BaF3 tox 2=17.0;JAK2V617F confrm=61.6*
Cc1cccc(Nc2nc(NCc3ccco3)c3ccccc3n2)c1 | 0.9 | 17.8 | 12.6 | 32.6* | -8.1 | BaF3 tox 2=49.5*;JAK2V617F confrm=52.5*
Cc1cc(C)n(CCCN2C(=O)c3cccc4cccc(c34)C2=O)n1 | 5.0 | -12.5 | 9.2 | 4.7 | -22.4
OCCN1CCN(c2nc(-c3ccccc3O)nc3ccccc23)CC1 | 9.1 | · | · | · | -4.8
COc1ccc(-c2ncncc2-c2csc(C)n2)c(O)c1OC | -2.1 | -0.4 | 2.8 | -1.9 | -19.1
Cn1c(=O)c2c(nc(NCc3cccnc3)n2Cc2ccc(Cl)cc2)n(C)c1=O | 22.6* | -1.1 | 52.0* | 49.7* | 2.2
CC(C)Oc1cccc(C(=O)C2CCCN(C(=O)c3ccc4c(c3)OCO4)C2)c1 (stereo unspecified) | -1.7 | · | · | · | -7.0
COc1cccc(/C=N/NC(=O)c2cc3cc([N+](=O)[O-])ccc3s2)c1O | 4.0 | 50.8* | 0.2 | -3.9 | -20.9
SMILES | IEC-6 tox | APP transl inh | BaF3 tox | Ba/F3 V617F tox | KLF5 inh | others
Nc1[nH]n(-c2ccccc2)c(=O)c1N=Nc1ccc2c(c1)OCO2 | 4.0 | · | 6.3 | 27.0* | -58.5 | BaF3 tox 2=57.3*;JAK2V617F confrm=44.1*
O=C(COC(=O)c1ccncc1)Nc1cc(Cl)ccc1Cl | -2.6 | 17.9 | 3.9 | 44.9* | -11.9 | BaF3 tox 2=-4.8;JAK2V617F confrm=-1.1
CCOC(=O)N1CCN(CC(=O)Nc2nc3ccc(OC)cc3s2)CC1 | -7.1 | · | · | · | -22.8
CCOc1ccc2nc(NCCO)[nH]c2c1 | -2.7 | 12.2 | 4.0 | -1.4 | -3.8
Cc1cccc2nc(CSc3nnc(N)s3)cn12 | 0.8 | -3.4 | 8.3 | 6.1 | -20.8
COc1cc(/C=N/NC(=O)c2nc(-c3ccccc3)n(-c3ccccc3)n2)ccc1O | 2.2 | 12.3 | 3.1 | -0.5 | -17.0
CCOC(=O)c1ccc2nc(Nc3nc4ccc(F)cc4s3)sc2c1 | -6.8 | 6.8 | 5.2 | -1.8 | 49.0
Cn1c(CNC(=O)c2ccc(F)cc2)nc2ccccc21 | -3.9 | -11.8 | 0.0 | -3.2 | 0.7
CC(NS(=O)(=O)c1cccc(S(=O)(=O)c2ccccc2)c1)C(=O)O (stereo unspecified) | -4.4 | -6.6 | 30.9* | -1.4 | -11.1
CCOC(=O)Nc1ccc2c(c1)N(C(=O)CCN1CCOCC1)c1ccccc1S2=O (stereo unspecified) | 9.6 | 13.2 | 3.6 | 40.9* | -48.0 | BaF3 tox 2=-1.6;JAK2V617F confrm=23.2
O=C(Nc1cccc2ncccc12)C(c1ccccc1)c1ccccc1 | -0.6 | -17.2 | 7.6 | -0.3 | -24.4
CSc1ccccc1OCc1cc(C(=O)N2CCN3CCCC3C2)no1 (stereo unspecified) | 2.2 | · | · | · | -11.3
C(#Cc1ccccc1)C[N+]1(CC#Cc2cccc3ccccc23)CCOCC1 | -4.1 | -0.7 | 50.2* | 55.7* | -7.4
CCSc1c(-c2ccccc2)nc2c(C)cccc2c1C(=O)O | 0.0 | -4.7 | 4.4 | -2.2 | -14.5
COc1ccc(NC(=O)C23CC4CC(C2)CC(n2cnc(Br)n2)(C4)C3)cc1Cl | -1.1 | 46.7* | 0.7 | -0.2 | -3.6
Cc1ccc(Nc2nc(-c3ccc(O)c(O)c3)cs2)nc1 | -2.6 | 5.9 | 16.8 | 92.1* | -0.6 | BaF3 tox 2=95.5*;JAK2V617F confrm=98.5*
O=C(NCc1ccccc1F)c1ccc2c(c1)OCCO2 | -1.8 | · | · | · | -59.0
Cc1ccccc1OCCSc1nnc(-c2cccnc2)n1N | 5.4 | 2.9 | 4.6 | 2.4 | -29.1
Cc1nn(C)c(C)c1/C=N/N=C1\CCC2C3CCc4cc(O)ccc4C3CCC12C (stereo unspecified) | 0.6 | -26.0 | 5.5 | 1.9 | -13.6
CCOC(=O)C1CCCCN1Cc1ccc(-c2ccccc2)cc1 (stereo unspecified) | 0.4 | · | · | · | -35.7
CC(=O)c1cccc(NC(=O)/C=C/c2ccc([N+](=O)[O-])s2)c1 | -3.4 | 81.4* | 6.8 | 101.2* | -1.4 | BaF3 tox 2=106.1*;JAK2V617F confrm=100.0*
Cc1cc(NC(=O)c2sc(Nc3ccc(F)cc3)nc2N)no1 | 1.2 | -54.9 | 23.2 | 97.7* | -22.6 | BaF3 tox 2=64.7*;JAK2V617F confrm=98.8*
Oc1ccc(/C=N/N2CCN(C3c4ccccc4-c4ccccc43)CC2)cc1O | -2.1 | · | 2.1 | 70.1* | -15.1 | BaF3 tox 2=9.1;JAK2V617F confrm=89.9*
O=S1(=O)C=C(Sc2nnc(-c3ccccc3)o2)c2ccccc21 | -2.2 | 95.8* | -5.5 | 34.5* | -11.5 | BaF3 tox 2=94.0*;JAK2V617F confrm=98.4*
CCCn1c(N)c(Sc2ccccc2[N+](=O)[O-])c(=O)n(CCC)c1=O | 1.7 | · | · | · | -21.2
COc1ccc(-c2nnc(SCC(=O)Nc3ncc(C)s3)n2-c2ccccc2)cc1OC | 10.1 | -4.0 | 7.5 | 85.5* | 18.6 | BaF3 tox 2=17.7;JAK2V617F confrm=22.4
Cc1cc(C)cc(OCC(=O)O/N=C(\N)c2cccnc2)c1 | -2.3 | · | 4.1 | 34.8* | -18.1 | BaF3 tox 2=-2.3;JAK2V617F confrm=-2.8

Bioassay records from PubChem.
